Source: PubChem BioAssay (National Center for Advancing Translational Sciences (NCATS))
FBPA Giardia inh – blocks Giardia fructose-bisphosphate aldolase activity; 290,000 tested, 0.71% active; A8B2U2; purified Giardia FBPA; Potency, µM (top dose mostly 59.6 µM), for the others: top-dose activity, negative = inhibition, usual class: inhibitors; note: nearly all actives have a fitted effect of over 55% in size
Target sequence (A8B2U2 whole entry, looked up): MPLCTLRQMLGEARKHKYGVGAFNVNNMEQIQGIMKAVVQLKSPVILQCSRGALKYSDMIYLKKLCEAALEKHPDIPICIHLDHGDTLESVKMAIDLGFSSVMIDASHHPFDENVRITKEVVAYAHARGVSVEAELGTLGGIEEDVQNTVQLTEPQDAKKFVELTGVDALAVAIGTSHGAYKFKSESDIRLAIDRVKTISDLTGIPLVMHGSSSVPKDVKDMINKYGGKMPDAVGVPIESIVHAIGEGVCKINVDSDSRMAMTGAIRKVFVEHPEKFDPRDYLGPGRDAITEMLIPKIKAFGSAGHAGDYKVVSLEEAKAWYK
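40 nM FBPA preincubated 10 min at RT with compound (up to 57.5 uM final), then substrate plus GAPDH/TPI/NAD/arsenate coupling and diaphorase/resazurin added. Fluorescence read after 20 min at RT, 525/598 nm.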
LmPK inh – LmPK (Leishmania mexicana) enzyme inhibition; 290,000 tested, 0.37% active; purified LmPK, Kinase-Glo ATP luminescence, 1 h; AID 1721; Potency, µM (series often up to 57.5 µM), inactives show at the top dose activity change, negative = inhibition, most hits filed as inhibitors; Q27686
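0.1 nM LmPK, 0.5 mM PEP, 0.1 mM ADP; 50 mM imidazole pH 7.2, 7 mM MgCl2, 50 mM KCl; 1 h RT. Kinase-Glo luminescence readout, normalized to no-enzyme (full inhibition) and uninhibited wells.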
RE007 growth inh – less growth of the S. pombe RE007 Vpr strain | S. pombe RE007 Vpr strain, BacTiter-Glo ATP luminescence, 24 h | Potency, µM (titrated, usually from 92.2 µM), for the others: at the top dose activity change, negative = less growth, most hits filed as inhibitors | 360,000 tested, 0.21% active | AID 651644; active = well fitted falling curve with a large enough effect; inconclusive = small, poorly fitted or top-dose-only effect; inactive = no such curve, though single readings can be large or run the other way; note: nearly all actives have a fitted effect of over 50% in size
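Fission yeast RE007 carrying one integrated HIV-1 vpr copy, seeded at OD 0.01 in PMG+AL medium with 23 nL pinned compound. Grown 24 h at 30 degrees; viability read by BacTiter-Glo luminescence after 5 min.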
Sm TGR block – inhibitors of Schistosoma mansoni thioredoxin glutathione reductase; Potency, µM (titrated, usually from 114 µM), without a hit: at the top dose activity change, negative = inhibition, most hits filed as inhibitors; Q962Y6; 360,000 tested, 3% active; purified TGR, DTNB reduction, TNB absorbance 405 nm; AID 485364; note: nearly all actives have a fitted effect of over 60% in size
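TGR 20 nM + NADPH 100 uM (dispensed conc.), cpd preinc 15 min RT; start with NADPH (500 uM addition) then DTNB (15 mM addition). Kinetic TNB absorbance, 405 nm filter. Four-parameter Hill fit across titration.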
Tb PYK inh – blocks Trypanosoma brucei pyruvate kinase; Q57TT1; TbPYK enzyme, Kinase-Glo Plus ATP luminescence, 45 min; Potency, µM (highest dose often 76.8 µM), for the others: at the top dose activity, negative = inhibition, most hits filed as inhibitors; 410,000 tested, 0.12% active; note: nearly all actives have a fitted effect of over 50% in size
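Readout: single end-point luminescence (Kinase-Glo Plus, 10 min). Reaction conditions were TbPYK/substrate plus 130 uM ADP, 45 min at RT, pH 7.2 TEA buffer. No-enzyme wells served as controls, and data were normalized before concentration-response fitting.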
The depositor's hits bear a star; ? = inconclusive; . = not tested or not shown; [ ] = remark or other dose. A selection: hits, their analogues and other compounds. The true share with any hit is near 3.3%. Unless noted, calls come from the whole dose curve; as a rule, active = well fitted curve in the direction sought with a large enough effect; inconclusive = small, poorly fitted or top-dose-only effect, or another doubt; inactive = no such curve, though single readings can be large; an effect the other way counts as inactive or inconclusive. % is set by controls: 0 for no effect and ±100 for the full control effect; potency is the fitted concentration of half-maximal effect.

SMILES	FBPA Giardia inh	LmPK inh	RE007 growth inh	Sm TGR block	Tb PYK inh
N#CC(C#N)=C(N)c1cccnc1	2%	1%	0%	.	-1%
COc1ccc(C(=O)N2CCN(Cc3cc(OC)c(O)c(OC)c3)CC2)cc1OC	?	4%	-6%	8.9µM*	5%
CCN1CCN(c2ccc(NC(=O)c3ccc4c(c3)OCO4)cc2)CC1	-11%	-1%	9%	-3%	8%
CCOC(=O)C(C)NC(=O)CCc1nnc2ccc(N3CCCCC3)nn12 (stereo unspecified)	4%	2%	4%	-13%	-26%
CCOC(=O)c1ccc(NC(=O)C2C3C=CC(O3)C2C(=O)O)cc1 (stereo unspecified)	12%	3%	.	56µM*	.
Cc1ccc2cc(C#N)c(SCC(=O)NCc3ccco3)nc2c1	-1%	3%	18%	35µM*	-7%
COC(=O)C1=CN(c2ccc(OC)cc2)C(N)=C(C#N)C1c1cccc2ccccc12 (stereo unspecified)	.	.	-8%	.	.
CCCCn1c(N)c(N(CCOC)C(=O)CN(C)S(=O)(=O)c2ccc(Cl)cc2)c(=O)[nH]c1=O	.	-1%	27%	21%	-1%
Cc1ccc(C(=O)Nc2nc3ccc(S(=O)(=O)N4CCCC4)cc3s2)cc1	.	.	.	-5%	-13%
Cc1ccc(NC2=NC(c3ccc(F)cc3)n3c(nc(C)cc3=O)N2)c(C)c1 (stereo unspecified)	10%	3%	5%	1%	-10%
O=C(CCNc1ccc(Cl)cc1)c1cccs1	0%	-4%	?	16µM*	0%
CC(C)N1CC=C2C(C#N)=C(N)C(C#N)(C#N)C(c3ccccc3)C2C1 (stereo unspecified)	?	-3%	-2%	?	-4%
CCS(=O)(=O)c1c([N+](=O)[O-])ncn1C	6%	-3%	3%	0.63µM*	0%
CCN1CCN(C(c2cccc(OC)c2)c2sc3nc(C)nn3c2O)CC1 (stereo unspecified)	-1%	-1%	-3%	0%	-14%
O=C1NC(=O)N(Cc2ccccc2)C(=O)/C1=C\c1ccco1	1%	-3%	1%	-48%	?
Cc1cc(C)c(NC(=O)CSc2nnc(-c3ccncc3)n2Cc2ccco2)c(Cl)c1	-22%	0%	7%	22µM*	-2%
O=C(Nc1nc2c(F)cccc2s1)c1ccco1	-1%	-14%	-22%	-2%	3%
Cc1ccc2c(CC(=O)OC(C)C(=O)Nc3ncc(Cl)cc3Cl)coc2c1 (stereo unspecified)	5%	5%	11%	-15%	-3%
COCCCn1c(C)cc(C(=O)CN2c3cccc4cccc(c34)S2(=O)=O)c1C	.	.	4%	22µM*	-19%
O=C(NCC(c1ccco1)S(=O)(=O)c1cccs1)c1ccccc1F (stereo unspecified)	.	.	.	11µM*	-2%
CCOc1ccc(C(C)=O)cc1COC(=O)c1cccnc1SC	0%	0%	-4%	-3%	1%
O=C(NN1C(=O)/C(=C\c2cccnc2)SC1=S)c1ccco1	15%	0%	16%	0%	1%
Cc1cc(C)c(NC(=S)NCC2CCN(C(C)c3ccccc3)C2)c(C)c1 (stereo unspecified)	2µM*	-2%	-5%	-21%	?
C[C@H]1COc2cc(N3CCN(Cc4ccccc4F)CC3)ccc2S(=O)(=O)N1	.	.	-22%	.	-5%
CCOc1cc2c(cc1OCC)C(c1ccc(C(=O)O)cc1)NCC2 (stereo unspecified)	0%	-2%	-10%	-31%	-14%
SMILES	FBPA Giardia inh	LmPK inh	RE007 growth inh	Sm TGR block	Tb PYK inh
N/C(=N\OC(=O)Cc1ccccc1[N+](=O)[O-])c1cccc(Br)c1	-1%	-2%	1%	-8%	7%
COc1ccc(C2=NN(S(C)(=O)=O)C(c3cccs3)C2)cc1OC (stereo unspecified)	-2%	-9%	-1%	-28%	0%
CC(C)(C)NC(=O)C(c1ccc(O)cc1)N(Cc1ccco1)C(=O)Cn1nnc(-c2cccs2)n1 (stereo unspecified)	-3%	3%	-7%	18µM*	-1%
O=c1oc2ccccc2c2c1C1O[C@](c3ccsc3)(Cc3ccccc31)O2	18%[12.9 µM]	-5%[11.5 µM]	.	11µM*	.
Cc1ccc(NC(=O)CSc2nc(=O)n(Cc3ccco3)c3c2CCC3)cc1F	.	.	.	-12%	-4%
Cc1ccc(NC(=O)CN2C(=O)N/C(=C/c3cc(C)n(-c4cccc(C(=O)O)c4)c3C)C2=O)cc1	-11%	2%	-9%	20µM*	-4%
Cc1ccc(C)c(NC(=O)CSc2n[nH]c(-c3ccccn3)n2)c1	?	0%	2%	-1%	13%
O=C(NNc1ccccc1)c1ccccc1	.	.	137%	.	0%
CC(C1CC2CCC1C2)n1c(-c2cccs2)n[nH]c1=S (stereo unspecified)	-4%	5µM*	4%	11%	?
COCCCn1c(N)c(C(=O)NCc2ccco2)c2nc3ccccc3nc21	?	3%	5%	7.1µM*	-2%
Cc1ccc(S(=O)(=O)Cc2ccc(C(=O)N3CCN(c4cccc(C)c4C)CC3)o2)cc1	4%	-6%	10%	?	2%
CCCc1nc2ccc(Cl)cn2c1Cc1cccc(Cl)c1	.	.	-19%	.	4%
COc1cc2cc(CN(Cc3nnnn3Cc3ccco3)C3CCCCC3)c(=O)[nH]c2cc1OC	10µM*	16%	20%	13µM*	2%
N#Cc1c(C#N)c(SSc2c(C#N)c(C#N)c(N)n2-c2ccccc2)n(-c2ccccc2)c1N	.	.	-8%	.	0.89µM*
O=C(NC(=S)Nc1ccccc1Br)C1CCCCC1	.	.	-28%	.	-2%
O=C(COC(=O)CNC(=O)c1ccco1)Nc1ncc(Cl)cc1Cl	.	.	20%	40µM*	-10%
Cc1cccc(NS(=O)(=O)c2ccc(-c3ccc(=O)[nH]n3)o2)c1	9%	-1%	19%	40µM*	-4%
Cc1cc2c(cc(C(=O)NCCCN3CCOCC3)n2Cc2ccc(Cl)cc2)o1	-3%	2%	0%	35µM*	-25%
COc1ccc(C(=S)NC2CCCCC2)cc1	0%	7%	?	6%	?
CCc1ccc(-c2nc(CS(=O)CC(=O)NCc3ccc4c(c3)OCO4)c(C)o2)cc1 (stereo unspecified)	.	-6%	3%	10µM*	0%
O=C(CBr)Nc1c2c(nn1-c1ccccc1)CSC2	-20%	-3%	-8%	35µM*	-14%
COc1cccc(NC(=O)CSc2ccc(-c3ccco3)nn2)c1	.	8%	-24%	40µM*	-19%
O=C(O)CCCc1ccc(N(CCCl)CCCl)cc1	2%	1%	-8%[18.4 µM]	50µM*	4%
Cc1cccc(C)c1NC(=O)NC1(C(=O)N2CCCC2)CCCCC1	.	-1%	-10%	7%	-4%
